Structures are written as SMILES. Where “and” joins values, the source holds several entries; their conditions need not be identical. Equal entries are not always repeated. Records with an inconclusive call do not appear. Where a structure was tested more than once in an assay, its records may differ in their call. Calls of active or inactive are those of the source. Calls come from the whole dose curve; as a rule, active = well fitted curve in the direction sought with a large enough effect; inconclusive = small, poorly fitted or top-dose-only effect, or another doubt; inactive = no such curve, though single readings can be large; an effect the other way counts as inactive or inconclusive.

A short description of assay [1]: P-glycoprotein substrates identified in KB-8-5-11 adenocarcinoma cell line, qHTS therapeutic library screen (AID 1346987). Note: nearly all actives have a fitted effect of over 65% in size. Note: potency is the fitted concentration of half-maximal effect. In short, it runs like this: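 KB-8-5-11: colchicine-selected sub-line of KB-3-1 over-expressing P-gp; assay medium lacked colchicine. 72 h drug exposure at 37 degree C, CellTiter-Glo.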
(In general: Quantitative high-throughput screening tests each substance at several concentrations.)

Assay [2] in a line: NS1 protein of Zika virus - qHTS assay to identify small molecule inhibitors in human HEK 293 cells (AID 1347053). Note: series mostly up to about 46 µM; nearly all actives have a fitted effect of over 55% in size. In short, it runs like this: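 HEK 293; 20 h pre-culture, 37 C/5% CO2; cpd 1 h pre-infection; ZIKV MR766, MOI = 0.5, 24 h, 37 C; TR-FRET NS1 readout (two anti-NS1 Abs); norm. to no-virus vs infected.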
The nature of assay [3]: qHTS of pediatric cancer cell lines to identify multiple opportunities for drug repurposing: Primary screen for TC32 cells (AID 1347089). Note: nearly all actives have a fitted effect of over 60% in size. Note: potency is the fitted concentration of half-maximal effect. In short, it runs like this:
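Luminescent CellTiter-Glo read-out of metabolically active TC32 cells after 48 h compound exposure. Primary: MIPE 11-point, 0.78 nM–46 µM; NPC 8-point, 0.59 nM–46 µM. Confirmatory: 11-point dilutions.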

Assay [4] can be described thus: qHTS of pediatric cancer cell lines to identify multiple opportunities for drug repurposing: Primary screen for DAOY cells (AID 1347090). Note: nearly all actives have a fitted effect of over 55% in size. Note: potency is the fitted concentration of half-maximal effect. The gist of the method:
(§1)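 Viability measured as metabolically active cells via CellTiter-Glo luminescence following 48 hours of compound exposure, 11-point dilutions in confirmatory testing. 500-1,000 cells/well plated 5 hours before dosing; controls were DMSO and 2.3 µM bortezomib.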

Assay [5] can be described thus: qHTS of pediatric cancer cell lines to identify multiple opportunities for drug repurposing: Primary screen for A673 cells (AID 1347092). Note: nearly all actives have a fitted effect of over 45% in size. Note: potency is the fitted concentration of half-maximal effect. In short, it runs like this:
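A673 cells (500-1,000 cells/well in growth media) were pre-incubated 5 h at 37 degrees C, then exposed to compounds for 48 h. Viability was read as CellTiter-Glo luminescence; concentration-response curves came directly from the primary screen.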

Assay [6] can be described thus: qHTS of pediatric cancer cell lines to identify multiple opportunities for drug repurposing: Primary screen for SK-N-MC cells (AID 1347093). Note: potency is the fitted concentration of half-maximal effect. The gist of the method: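 Metabolically active cells were quantified by ATP-dependent luminescence (CellTiter-Glo, 15 min at room temperature) following 48 h treatment. Cells had been plated at 500-1,000 per well and settled for 5 h beforehand.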

Assay [7] can be described thus: qHTS of pediatric cancer cell lines to identify multiple opportunities for drug repurposing: Primary screen for BT-37 cells (AID 1347094). Note: potency is the fitted concentration of half-maximal effect. The gist of the method: (§2)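 Phenotypic viability qHTS, 48 h compound exposure, CellTiter-Glo luminescence read-out; multi-concentration dosing so that potency and efficacy derive directly from the primary screen's curves.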
Assay [8] can be described thus: qHTS of pediatric cancer cell lines to identify multiple opportunities for drug repurposing: Primary screen for NB-EBc1 cells (AID 1347095). Note: potency is the fitted concentration of half-maximal effect. In short, it runs like this:
as §2

Assay [9] is described as follows: qHTS of pediatric cancer cell lines to identify multiple opportunities for drug repurposing: Primary screen for U-2 OS cells (AID 1347096). Note: nearly all actives have a fitted effect of over 50% in size. Note: potency is the fitted concentration of half-maximal effect. The gist of the method:
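Viability after 48 h compound treatment at 37C, 500-1,000 cells/well, read as ATP luminescence with CellTiter-Glo. Primary screens used 11-point (MIPE, 0.78 nM-46 µM) or 8-point (NPC, 0.59 nM-46 µM) final concentrations; follow-up screens used 11-point dilutions.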

Assay [10] in a line: qHTS of pediatric cancer cell lines to identify multiple opportunities for drug repurposing: Primary screen for Saos-2 cells (AID 1347097). Note: nearly all actives have a fitted effect of over 40% in size. Note: potency is the fitted concentration of half-maximal effect. The gist of the method: as §2
The nature of assay [11]: qHTS of pediatric cancer cell lines to identify multiple opportunities for drug repurposing: Primary screen for SK-N-SH cells (AID 1347098). Note: nearly all actives have a fitted effect of over 65% in size. Note: potency is the fitted concentration of half-maximal effect. In short, it runs like this: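 Cells (500-1,000/well) rested 5 h, then received compounds for 48 h; metabolically active cells were measured by CellTiter-Glo luminescence. Final concentrations spanned up to 46 µM (MIPE, 11-point) or 0.59 nM-46 µM (NPC, 8-point) in primary screens, 11-point in follow-ups.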

The nature of assay [12]: qHTS of pediatric cancer cell lines to identify multiple opportunities for drug repurposing: Primary screen for SJ-GBM2 cells (AID 1347091). Note: potency is the fitted concentration of half-maximal effect. In short, it runs like this:
as §1

On to `CC1(C)OC2CC3C4CC(F)C5=CC(=O)C=CC5(C)C4C(O)CC3(C)[C@]2(C(=O)CO)O1` (some centres not stated), for which the Potency entry in assay [1], in assay [2], in [3], in assay [4], in assay [5] and in assay [6] was “inactive” throughout. Moreover, the Potency result in [7], in assay [8], in [9], in assay [10] and in assay [11] was “inactive” throughout.

In the case of `N#Cc1c(N(CC(=O)O)CC(=O)O)sc(C(=O)O)c1CC(=O)O`, the Potency result in assay [1], in assay [2], in assay [3], in assay [12], in assay [5] and in [6] was “inactive” each time. Moreover, the Potency entry in [8], in assay [9], in assay [10] and in assay [11] was “inactive” throughout.

As to `C[C@@H](O)[C@H]1C(=O)N2C(C(=O)OCOC(=O)C(C)(C)C)=C(SC3CN(C4=NCCS4)C3)[C@H](C)[C@H]12`, the Potency result in assay [1], in [2], in assay [3], in assay [4], in assay [12] and in assay [6] was “inactive” each time. In addition, the Potency result in assay [7], in assay [8], in [9], in assay [10] and in assay [11] was “inactive” in each case.

`NC[C@H]1O[C@H](O[C@@H]2[C@@H](O)[C@@H](O[C@H]3O[C@H](CO)[C@@H](O)[C@H](N)[C@@H]3O)[C@H](N)C[C@@H]2N)[C@H](O)[C@@H](O)[C@H]1O`: the Potency entry in assay [1], in assay [2], in assay [3], in [12], in assay [5] and in assay [8] was “inactive” in each case. For the same compound, the Potency entry in assay [9] and in [10] was “inactive” each time.

Regarding `COc1cc(F)c(C(C)C)cc1-c1ccc(C(F)(F)F)cc1CN1C(=O)O[C@H](c2cc(C(F)(F)F)cc(C(F)(F)F)c2)[C@@H]1C`, the Potency entry in [1], in assay [2], in assay [3], in assay [4], in assay [5] and in assay [6] was “inactive” in each case. In addition, the Potency result in assay [10] is “inactive”. For the same compound, the Potency in [8] is 14.8 µM (active).

Regarding `CC1CCN(c2cc(N3CCN(C)CC3)ccc2NC(=O)c2cc(C#N)c[nH]2)CC1`, the Potency result in [1], in assay [2], in assay [3], in [4], in [5] and in assay [6] was “inactive” each time. Besides, the Potency result in assay [7] and in assay [9] was “inactive” each time. Moreover, in [11], the Potency was 21.5 µM (active).

As to `O=C(O)C1=CC(O)C(O)[C@H](O)C1` (some centres not stated), the Potency entry in [1], in assay [2], in [3], in assay [4], in assay [5] and in [6] was “inactive” each time. For the same compound, the Potency result in assay [7], in [8], in assay [9], in [10] and in [11] was “inactive” in each case.

In the case of `CC1CNc2c(cccc2S(=O)(=O)N[C@@H](CCCN=C(N)N)C(=O)N2CC[C@@H](C)C[C@@H]2C(=O)O)C1` (some centres not stated), the Potency result in assay [1], in [2], in assay [3] and in assay [9] was “inactive” in each case. Moreover, the Potency in assay [12] was 18.7 µM (active); in assay [5], 5.9 µM (active); in [6], 6.62 µM (active); in [7], 10.9 µM (active); in assay [8], 6.62 µM (active); in [11] it was 8.57 µM (active).

As for `COc1ccc2c(c1)c(C1=C(c3c[nH]c4ccccc34)C(=O)NC1=O)cn2CCCN(C)C`, the Potency result in [1], in [2], in assay [3] and in [4] was “inactive” in each case. The results for the Potency in [5], in assay [8] and in [11] were 23.5 µM (active), 20.9 µM (active) and 21.5 µM (active), respectively.

For the compound `COc1ccc2c(c1)CC[C@H]1[C@@H]2CC[C@]2(C)[C@@H](NCCCCCCN3C(=O)C=CC3=O)CC[C@H]12`, the Potency result in assay [1], in assay [2], in assay [3], in [4], in assay [5] and in [6] was “inactive” in each case. In addition, the Potency result in assay [8] is “inactive”.

Consider `CCN(CCO)CCCOc1ccc2c(Nc3cc(CC(=O)Nc4cccc(F)c4)[nH]n3)ncnc2c1`, for which the Potency result in assay [1], in assay [2], in assay [4], in assay [9] and in [10] was “inactive” in each case. The Potency in [3] was 0.33 µM (active); in assay [12], 0.166 µM (active); in assay [6], 0.209 µM (active).

Take `C#C[C@]1(O)CC[C@H]2[C@H]3CCc4cc(OC)ccc4[C@H]3CC[C@@]21C`: the Potency result in [1], in assay [2], in assay [3], in assay [12], in assay [7] and in assay [8] was “inactive” each time. Besides, the Potency entry in assay [9] and in [10] was “inactive” throughout. For the same compound, the results for the Potency in assay [5] and in [6] were 18.7 µM (active) and 20.9 µM (active), respectively.

In the case of `CCN(CC)CCCCNc1nc2cc(Cl)c(Cl)cc2nc1-c1ccc(-c2cccs2)s1`, the Potency is 9.35 µM (active) in assay [1]; 10.5 µM (active) in assay [12]; 11.8 µM (active) in assay [5]; 27.3 µM (active) in [7]; 20.9 µM (active) in assay [8]; 18.7 µM (active) in assay [10]. The Potency entry in [2] and in assay [3] was “inactive” in each case.

For the compound `Cc1cnc(Nc2cccc(CN3CCOCC3)c2)nc1Nc1cccc(S(=O)(=O)NC(C)(C)C)c1`, the Potency result was “inactive and 4.11 µM (active)” in assay [1]; 14.8 µM (active) in assay [4]; 5.9 µM (active) in assay [5]; 2.64 µM (active) in assay [6]; 4.18 µM (active) in assay [8]; 14.8 µM (active) in assay [9]. The Potency in assay [10] is 5.26 µM (active). For the same compound, the Potency result in assay [2] and in assay [3] was “inactive” in each case.

Turning to `Cc1cnc(-c2cc(N3CCN(C(=O)CCS(C)(=O)=O)CC3)ncc2Cl)c(C)c1`, the Potency result in [1], in assay [2], in [3], in assay [4], in [8] and in assay [9] was “inactive” each time. The Potency was 4.69 µM (active) in assay [5] and 16.6 µM (active) in assay [6].

For the compound `CCC(c1ccc(O)cc1)C(CC)c1ccc(O)cc1` (configuration not stated), the Potency result in assay [1], in assay [2], in assay [3], in assay [12] and in assay [11] was “inactive” each time. The Potency is 0.59 µM (active) in assay [4] and 1.05 µM (active) in [6].
